High-throughput results as filed in PubChem BioAssay.
A selection: hits, their analogues and other compounds. The true share with any hit is near 19%.
HT1080-NT tox = kills 2HG-producing HT-1080-NT fibrosarcoma cells; HT-1080-NT fibrosarcoma viability, CellTiter-Glo ATP luminescence, 48 h; Potency, µM (highest dose often 46.1 µM), for inactives: top-dose activity, negative = less viability, hits mostly cytotoxic; 360,000 tested, 1.6% active;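 further: NT is the 2HG producing partner of a matched IDH1 knockdown line; 0% = DMSO-treated cells and -100% = media-only wells without cells; nearly all actives have a fitted effect of over 55% in size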
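Viability by CellTiter-Glo luminescence after 48 h compound exposure at 37C of HT-1080-NT cells (750/well, RPMI, 5% FBS). % activity scaled between DMSO wells and medium-only wells, then curve-fitted and categorized by curve class.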
HT1080 IDH1KD tx = kills HT-1080 cells with IDH1 knockdown; HT-1080 IDH1 knockdown viability, ATP luminescence, 48 h; Potency, µM (series often up to 46.1 µM), without a hit: at the top dose activity, negative = toxicity, most hits filed as cytotoxic; 360,000 tested, 2% active;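 further: 0% = DMSO wells and -100% = cell-free medium wells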
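Luminescent ATP read-out (CellTiter-Glo, 10 min at room temperature) after 48 h compound exposure at 37 °C gave viability of IDH1-knockdown HT-1080 cells. Activity was normalised to DMSO and cell-free wells, then fitted as concentration-response curves.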
KB-3-1 tox = KB-3-1 parental cell cytotoxicity; KB-3-1 viability, CellTiter-Glo ATP luminescence, 72 h; 400,000 tested, 1.4% active; Potency, µM (titrated, usually from 46.1 µM), actives largely listed as cytotoxic; further: nearly all actives have a fitted effect of over 60% in size
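Cells are dispensed, compounds pinned in, plates held at 37 °C for 72 h, then CellTiter-Glo is added and luminescence read after 10 minutes. Cell line: parental KB-3-1 in phenol-red-free DMEM, 10% FBS.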
DT40 TDP1 CPT = DT40-hTDP1 cell growth loss with CPT. chicken DT40 Tdp1-/-;hTDP1 cells + 20 nM CPT, ATP luminescence, 48 h. Potency, µM (top dose mostly 46.2 µM), inactives show at the highest dose activity change, negative = growth inhibition, usual class: inhibitors. 420,000 tested, 12% active. AID 686979; further: nearly all actives have a fitted effect of over 55% in size
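Chicken DT40 Tdp1-/- cells complemented with human TDP1, 400 cells/well, exposed to compounds plus 20 nM camptothecin for at least 48 h at 37 C; viability read as ATP content by CellTiter-Glo luminescence.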
DT40 TDP1 no CPT = qHTS for Inhibitors of human tyrosyl-DNA phosphodiesterase 1 (TDP1): qHTS in cells in absence of CPT | DT40 Tdp1-/- hTDP1 cells, no CPT, ATP luminescence, 48 h | Potency, µM (titrated, usually from 46.2 µM), for the others: top-dose activity change, negative = growth inhibition, most hits filed as inhibitors | 420,000 tested, 15% active | AID 686978, 2013; further: nearly all actives have a fitted effect of over 55% in size
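Chicken DT40 Tdp1-/- cells stably complemented with human TDP1 were seeded at 400 cells/well with DMSO in place of 20 nM camptothecin. After compound pinning, cells grew at least 48 hr at 37 °C; viability read by CellTiter-Glo luminescence.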
KB-V1 MDR tox = kills drug-selected multidrug resistant KB-V1 cells; KB-V1 MDR cells viability, CellTiter-Glo, 72 h; Potency, µM (top dose mostly 46.1 µM), usual class: cytotoxic; 400,000 tested, 3.4% active; further: nearly all actives have a fitted effect of over 60% in size
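KB-V1, DMEM (no phenol red) + 10% FBS; cpd pin-transferred, titration series; 72 h, 37 degrees C; CellTiter-Glo, luminescence. Data normalized, curve-fit.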
An asterisk follows results filed as active; i = inactive; ? = inconclusive; . = no result shown; ! = not active in a repeat; [ ] = dose if it differs, or a comment. The call rests on the fitted dose curve; in most records, active means well fitted curve in the direction sought with a large enough effect; inconclusive means small, poorly fitted or top-dose-only effect, or another doubt; inactive means no such curve, though single readings can be large; an effect the other way counts as inactive or inconclusive. Unless noted, on the % scale 0 is the no-effect control and ±100 the full control effect; potency means the concentration at half of the fitted maximal effect.

SMILES | HT1080-NT tox | HT1080 IDH1KD tx | KB-3-1 tox | DT40 TDP1 CPT | DT40 TDP1 no CPT | KB-V1 MDR tox
CCCCc1ccc(NC(=O)COC(=O)c2ccc3ncsc3c2)cc1 | 0.4% | 2.7% | i | -5.7% | -17.1% | i
Cc1cccc2nnc(-c3ccccc3)n12 | -0.3% | 1.6% | i | 7.4% | 10.8% | i
O=C(Cn1c(=O)oc2ccccc21)Nc1ccc(Br)cc1 | -23.0% | -22.9% | i | -1.3% | -2.4% | i
CCc1c(C)nc2cc(-c3ccccc3)[nH]n2c1=O | -10.4% | 1.1% | i | 8.2µM* | 11.6µM* | i
COCC(=O)Nc1cc(C(=O)N2CCC(c3ccccc3)CC2)cc2nc(-c3ccccc3)n(C)c12 | . | . | . | 16.4µM* | ? | .
Cc1ccc(Cc2c(-c3ccc(Br)cc3)nc3ccc(Br)cn23)cc1 | -21.6% | -27.6% | ? | 18.4µM* | ? | ?
Cc1ccc(C(=O)NC(=S)N2CCN(c3ccc([N+](=O)[O-])cc3)CC2)cc1 | -5.8% | -11.8% | i | ? | 25.9µM* | 23.1µM*
CC(=O)Nc1c(C)nn(-c2ccccc2)c1N1CCC(C(=O)NCc2ccc(F)cc2)CC1 | . | . | . | -22.0% | -7.0% | .
O=[N+]([O-])c1ccc2nc(NCCCO)nc(-c3ccccc3)c2c1 | -21.2% | -17.2% | i | 9.2µM* | 23.1µM* | ?
CN1C(=O)Cc2cc(S(=O)(=O)CCC(=O)Nc3ccc(OC(F)(F)F)cc3)ccc21 | . | . | i | 4.6% | -7.8% | i
C(=C\c1ccccn1)/c1ccncc1 | 5.5% | 10.8% | i | -10.0% | -8.7% | ?
COc1cc2cc(CNc3ccc(C)cc3)c(=O)n(CC(=O)Nc3ccc(F)cc3F)c2cc1OC | . | . | . | ? | 16.4µM* | .
CCCCN1C(=O)C(CC(=O)NCc2cccc3ccccc23)CC(C(=O)N(C(C)C)C(C)C)=C1C (stereo not drawn) | -7.2% | -5.6% | i | ? | ? | ?
CCC(C)COC(=O)C(C#N)c1nc2ccccc2nc1N1CCCCC1 (stereo not drawn) | 4.9% | -0.4% | i | ? | 16.4µM* | i
O=c1c(-c2ccc(F)cc2)nc2cnc(N3CCOCC3)nc2n1C1CC1 | . | . | . | 3.1% | 16.3% | .
CCCn1c(SCc2ccccn2)nc2c1c(=O)n(C)c(=O)n2C | 3.3% | 0.4% | i | ? | -17.9% | ?
CCOc1cc2[nH]c(=O)n(CCCCC(=O)N3CCN(c4ccc(OC)cc4)CC3)c(=O)c2cc1OCC | . | . | i | 16.4µM* | 9.2µM* | i
CC(C)n1c(SCC(N)=O)nc2c1c(=O)n(C)c(=O)n2C | 2.4% | 4.1% | i | 0.4% | -8.4% | i
CCOc1ccc(-n2c(SCC(=O)Nc3ccc(F)cc3)nc3c([nH]c4ccccc43)c2=O)cc1 | . | . | i | ? | ? | ?
O=C(C[n+]1ccccc1Cl)c1ccc(F)cc1 | . | . | i | -14.1% | -16.4% | i
CCOc1ccc(-n2c(CCc3ccccc3)n[nH]c2=S)cc1 | -1.7% | -11.8% | i | ? | ? | ?
N#CCCN(C(=O)COC(=O)c1cccc(S(=O)(=O)N2CCCCCC2)c1)c1ccc(F)cc1 | -2.3% | 14.7% | i | -25.1% | -3.3% | 13µM*
O=C(NCc1ccc2c(c1)CCN2C(=O)c1ccc(F)cc1)c1cc2ccccc2[nH]1 | . | . | i | 16.4µM* | ? | i
COc1ccc(C)cc1NC(=O)Cn1cnc2sc(C)c(S(=O)(=O)N3CCOCC3)c2c1=O | 6.5% | 13.6% | i | 1.6% | -3.6% | i
O=S(=O)(c1ccc(NC(=S)N2CCOCC2)cc1)N1CCCCC1 | -9.5% | 0.8% | i | -28.7% | 14.6µM* | i
SMILES | HT1080-NT tox | HT1080 IDH1KD tx | KB-3-1 tox | DT40 TDP1 CPT | DT40 TDP1 no CPT | KB-V1 MDR tox
CCN(Cc1ccccc1)C(=O)c1cc(-c2ccccc2)n[nH]1 | . | . | i | ? | ? | i
Cc1ccc(N2C(=O)c3[nH]nc(-c4ccc(Cl)cc4)c3C2c2ccc(F)cc2)cc1 (stereo not drawn) | . | . | i | 14.6µM* | 20.6µM* | ?
Clc1nc(Cl)c2ncn(-c3ccccc3)c2n1 | -1.2% | -24.7% | 18.4µM* | 8.2µM* | 13µM* | ?
Cc1ccccc1N1CCN(S(=O)(=O)c2ccccc2)CC1 | 1.1% | -5.2% | ? | -28.4% | ? | 20.6µM*!
Cn1cc(C(=O)NCc2cccs2)c(=O)c2cc(S(=O)(=O)N3CCCC3)ccc21 | -8.0% | -8.3% | i | ? | ? | 20.6µM*
CS(=O)(=O)c1nc(-c2ccc(Br)cc2)cc(-c2ccccc2)c1C#N | ? | ? | ? | 4.11µM* | 2.59µM* | i
CCn1c(=O)c2c(nc(SCc3ccccn3)n2C)n(C)c1=O | -14.2% | 5.2% | ? | -28.9% | -19.4% | 14.6µM*
CC(=O)N1c2ccc(S(=O)(=O)NCCc3cccc(C)c3)cc2CC1C (stereo not drawn) | . | . | i | 14.6µM* | 14.6µM* | i
COc1cccc(CN(C)C(=O)c2cc(S(=O)(=O)NC3CCCCC3)ccc2C)c1OC | -0.5%[9.24 µM] | -0.3% | i | ? | -2.6% | ?
Fc1cccc(CCN2C(=S)NC[C@@H]2Cc2ccccc2)c1 | 2.3% | 6.3% | i | 20.6µM* | ? | i
CC(=O)c1c(O)c(C)c(O)c2c1OC1=CC(=O)/C(=C(/C)N)C(=O)C12C (stereo not drawn) | -3.5% | ? | ? | 14.6µM* | 8.2µM* | ?
CC(=O)c1cc(-c2ccccc2)n(CCC(=O)NC2CCCC2)c1C | 18.0% | 2.5% | i | 22.1% | 23.4% | ?
COc1ccc(-c2cc(C(=O)NCC3CCCCC3)[nH]n2)c(C)c1 | 4.5% | 6.9% | i | ? | ? | i
CCCn1c(CCC(=O)Nc2ccc(C)c(Cl)c2)nc2cccnc21 | . | . | i | ? | ? | i
CCOC(=O)c1[nH]c2ccc(Br)cc2c1NC(=O)CCN1CCCC(C)(C)C1 | -11.9% | -16.6% | i | ? | 25.9µM* | 3.26µM*
